# Many of the other results were omitted from the sample, so hits are more common in it than they were.
# Dicer inh: inhibitors of Dicer pre-microRNA processing, primary screen, biochemical, cat-ELCCA, chemiluminescence; Endoribonuclease Dicer (Homo sapiens), Q9UPY3; cat-ELCCA pre-miR-21 Dicer processing; hits give high values; z-score at 25 µM; hit rate 6% among 47,000; AID 1347074, 2019; in the data active = z-score above about 3, passing the limit was not always enough;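 note: plate controls were vehicle for no effect and no enzyme for full effect; higher signal means more uncleaved substrate so more Dicer inhibition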
# Starred values were filed as active, the others as inactive.
SMILES,Dicer inh
Cc1ccc(/C(C#N)=C2C=C(Cl)/C(=N/O)C=C\2Cl)cc1,3.8*
NC(=S)N/N=C/c1ccc(Cl)cc1,4.2
Fc1ccc(N=C/C=C/C=C/Nc2ccc(F)cc2)cc1,3.1*
COC(=O)c1ccccc1CS(C)(=O)=O,0.04
CCOc1ccc(S(=O)(=O)Nc2ccc3oc(C)c(C(=O)OCCOC)c3c2)cc1,0.74
COC(=O)c1sc(N2C(=O)c3oc4ccccc4c(=O)c3C2c2ccco2)nc1C (stereo unspecified),-0.22
Cn1c(CNc2nc3ccccc3n2CCN2CCCCC2)nc2ccccc21,-0.42
COC(=O)C1=C(C)N=C2SCCC(=O)N2C1c1ccc(C(C)(C)C)cc1 (stereo unspecified),0.32
CSc1nc2cc(C)nn2c(N)c1C#N,-0.11
CCOC(=O)C(=CNc1ccn(C)n1)C(=O)OCC,-0.18
CC(C)CCNc1ncnc2c1sc1nc3c(cc12)COC(C)(C)C3,0.51
Cc1cc(NC(=O)N(C)C)nn1-c1ccccc1,-2.1
O=C(CSc1nnc(SCC(=O)NC2Cc3ccccc3C2)s1)NC1Cc2ccccc2C1,-1.7
CC1=C(C(=O)OCCc2ccccc2)C(c2ccc(C)s2)C2=C(CC(C)(C)CC2=O)N1 (stereo unspecified),-0.16
CCOC(=O)NC(=S)Nc1ccc(C(C)(C)C)cc1Cl,2.7
Cc1ccccc1C1CC(=O)c2c(ccc3ccccc23)N1 (stereo unspecified),2
COc1ccc(-c2nc(C#N)c(NC3CC3)o2)cc1,-0.79
O=C1CC(/C=C/c2ccccc2)Cc2nc(N3CCN(c4ccccc4)CC3)ncc21 (stereo unspecified),0.52
O/N=C1/CCCc2nnc3c(c21)CCCC3,-1.1
COC(=O)c1cc(Cl)cc(Cl)c1-c1c(Cl)cc(Cl)cc1C(=O)OC,-0.82
Cc1ccc(/C=C2/N=C(c3ccccc3)NC2=O)cc1,-0.29
COc1ccccc1Nc1nc(-c2c(C)nc3cc(C)ccn23)cs1,4.6*
Cc1cc(C)c2c(c1)NC(=O)C2(O)CC(=O)c1cccs1 (stereo unspecified),3.4*
CSC1=NC=C(C#N)C2=NC(C)(c3ccc(Cl)c(Cl)c3)NN12 (stereo unspecified),-0.18
N#C/C(C(N)=O)=C1/SC=C(c2ccccc2)N1Cc1ccccc1,0.82
SMILES,Dicer inh
Cc1ccc(Nc2cc(C)nc3ccc(C)cc23)cc1,-0.61
CCN1C(=O)C2(/C(=C(/O)c3ccc(OC)cc3)C(=O)C(=O)N2CCOC)c2ccccc21 (stereo unspecified),0.23
Cc1ccc(S(=O)(=O)NNC(=S)Nc2ccc(Br)c(C)c2)cc1,2.6
COc1ccc(C(c2c[nH]c3ccccc23)c2c[nH]c3ccccc23)cc1OC,-0.04
Cc1ccc(S(=O)(=O)N2CCCOC2)cc1,3.8*
COc1ccc(C2CC(=O)C3=C(C2)Nc2nc4ccccc4n2C3c2ccco2)cc1 (stereo unspecified),-0.8
CN1CCOC(c2ccccc2)c2ccccc2C1 (stereo unspecified),0.53
O=c1c2cnn(-c3ccccc3)c2nc(-c2ccco2)n1-c1ccccc1,-0.43
OC(CNCc1ccco1)COc1ccccc1 (stereo unspecified),2.8
Cc1cc(NNS(=O)(=O)c2ccc(Cl)cc2)nc2c1c(C)nn2C,4.4*
OCc1ccccc1-c1ccccc1CO,0.04
O=C(Nc1ccccc1)N(Cc1ccccc1)c1cccc2ccccc12,-2.8
CCOC(=O)C1=C(C)N=C2SCCC(=O)N2C1c1ccccc1Cl (stereo unspecified),0.08
Cc1cccc(NC(=O)c2ccc(Cl)cc2N)n1,-0.18
N#CC(=Nc1ccc(F)cc1)C1=C(O)c2ccccc2C1=O,0.82
COc1ccccc1N/C=C(\C#N)S(=O)(=O)c1ccc(Cl)cc1,1.4
O=C(O)CCC(=O)NCc1ccccn1,0.01
Cc1ccc(-c2nnc(-c3ccc(C)cc3)o2)cc1,5.1*
COc1ccc(C2CC(=O)C3=C(C2)Nc2ccccc2NC3c2coc3ccc(Cl)cc3c2=O)cc1 (stereo unspecified),1.8
Fc1cccc(NC(=S)NC(c2ccccc2)c2ccccc2)c1,4.9*
O=C(Cn1c(=O)oc2ccccc21)Nc1nnc(SCc2ccccc2)s1,3*
COC(=O)c1[nH]c2ccc([N+](=O)[O-])cc2c1-c1ccccc1,0.35
N#CCOc1cc(Sc2ccccc2)ccc1[N+](=O)[O-],-0.06
COc1cc(NC(=O)Cn2nc(C(F)(F)F)c3c2CCC3)c(OC)cc1Cl,-0.28
Cn1nnnc1SCCNCc1cccc(Br)c1,1.1
SMILES,Dicer inh
Cc1cc(O)ccc1Nc1nc(-c2cccnc2)cs1,1.9
CCCOc1ccc(C(Nc2ccccn2)c2ccc3cccnc3c2O)cc1 (stereo unspecified),2.6
FC(F)(F)c1ccccc1NC(=S)NNc1ccc(-c2csnn2)cc1,1.7
Cc1cccn2cc(-c3cccc(S(=O)(=O)N4CC(C)CC(C)C4)c3)nc12 (stereo unspecified),0.16
Cn1c(N/N=C/c2ccncc2)nc2c1c(=O)n(Cc1ccccc1)c(=O)n2C,0.04
Cc1cc(C(F)(F)F)nc2cc(-c3ccc(Cl)cc3)nn12,0.22
CSc1nnc(-c2ccc(Br)s2)n1C,-1.5
Cc1c(O)c2cnn(-c3ccccc3)c2[nH]c1=O,0.66
CCc1ccc(N=C(N)N=C(N)N)cc1,0.41
CC(=O)N1CCC(C(=O)Nc2ccc3nc(C)ccc3c2)CC1,-0.43
CC1CN(c2ccc(NC(=S)N3CCSCC3)cc2)CC(C)O1 (stereo unspecified),-0.78
COc1ccc(Br)c(C(=O)CC#N)c1,1.1
O=C(Nc1c(C(=O)c2ccc(F)cc2)oc2ccccc12)c1ccccc1,-0.56
Cc1onc(-c2ccccc2Cl)c1C(=O)OCC(=O)c1ccc(Br)cc1,3.9*
Clc1ccc(-c2nc3cc(CN4CCCCC4)ccc3o2)cc1,4.3*
Fc1ccccc1CN1CCN(CCCc2ccccc2)CC1,2.5
Cc1cc(OS(=O)(=O)c2cccc(S(=O)(=O)Oc3ccc(Cl)c(C)c3)c2)ccc1Cl,-0.83
CCSc1nc2c(c(=O)n1C)C1(CCCC1)Cc1ccccc1-2,6.2*
COc1ccc(-c2nc3ccccc3o2)cc1N,4.3*
CC(=O)CSc1ccc(C(F)(F)F)cn1,-0.89
O=C(NCC1CCCO1)c1nn2c(C(F)(F)F)c3c(nc2c1Cl)-c1ccccc1CC3 (stereo unspecified),2.9
CCSCCOC(=O)C1=C(C)NC2=C(C(=O)CCC2)C1c1ccccc1OCc1ccccc1 (stereo unspecified),6*
O=[N+]([O-])c1ccc(N/N=C/c2ccc(Cl)cc2)nc1,1.6
COC(=O)c1ccc(Br)cc1,0.38
CC(C)Oc1ccccc1C1Nc2ccccc2NC2=C1C(=O)CC(c1ccccc1)C2 (stereo unspecified),5.7*
SMILES,Dicer inh
CCSC1=N/C(=C\c2cc3c(cc2Br)OCO3)C(=O)S1,0.26
CCOC(=O)C1=C(C)NC2=C(C(=O)CC(C)(C)C2)C1c1cc(Br)c(O)c(OCC)c1 (stereo unspecified),1
Fc1ccc(CN2CCN(C3CCCCC3)CC2)cc1,-0.45
COc1ccc(CN=C(C)C2CCOC2=O)cc1 (stereo unspecified),-1.5
CCOc1cccc(C(c2c[nH]c3ccccc23)c2c[nH]c3ccccc23)c1OC,4*
Fc1ccc(Cc2cn3cc(-c4ccccc4)nc3s2)cc1,0.05
COc1cc(OC)c2nc(C)c3c(c2c1)CN(C(=O)Nc1ccccc1)C3,-0.16
COC(=O)c1ccc(NC(=O)CSc2nc(SC)ns2)cc1,-0.69
